Laboratory results published in PubChem BioAssay AID1159580 (chemical genetic matrix, 2015).
Values joined by “and” are separate entries in the source; they are usually repeats but may differ in a detail not shown here. Equal entries are not always repeated. The whole screen tested about 5,500 compounds, of which about 2,000 (36%) were called active. Inconclusive results (about 18%) are left out. Cut-off read from the data, not from the text of the source: active = normalized growth mostly below about 0.91 (no sharp cut-off); inconclusive = no clear call, values can overlap the other calls; inactive = mostly above about 0.92. This is one part of the list.

Assay: chemical genetic growth profiling, strain panel (AID 1159580);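 note: tested at 20 µM; growth read once vehicle control cultures reached saturation at 30 °C; 1 = growth at the plate median or of vehicle wells; lower values mean less growth of the strain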
Conditions: S. cerevisiae deletion strains, growth OD

Measured: normalized growth

CC1CCC2(OC1)OC1CC3C4CC[C@H]5C[C@@H](O)CC[C@]5(C)C4CC(=O)[C@]3(C)C1C2C (stereo partly specified)
inactive: locus YAL013W, strain DEP1, stronger effect = lower value 1.01 | locus YAL021C, strain ccr4, stronger effect = lower value 0.997 | locus YAL026C, strain drs2, stronger effect = lower value 1.03 | locus YAL030W, strain snc1, stronger effect = lower value 1.01 | locus YBL061C, strain skt5, stronger effect = lower value 1.02 | locus YBR009C, strain hhf1, stronger effect = lower value 0.983 | locus YBR021W, strain FUR4, stronger effect = lower value 0.991 | locus YBR023C, strain chs3, stronger effect = lower value 1.02 | locus YBR171W, strain sec66, stronger effect = lower value 1.02 | locus YBR229C, strain ROT2, stronger effect = lower value 1.01 | locus YBR231C, strain swc5, stronger effect = lower value 0.996 | locus YBR279W, strain paf1, stronger effect = lower value 1.01 | locus YCL011C, strain gbp2, stronger effect = lower value 1.04 | locus YCL016C, strain dcc1, stronger effect = lower value 1.01 | locus YCL029C, strain bik1, stronger effect = lower value 0.973 | locus YCL061C, strain MRC1, stronger effect = lower value 1.02 | locus YCL069W, strain vba3, stronger effect = lower value 1.02 | locus YCR088W, strain abp1, stronger effect = lower value 1.03 | locus YDL005C, strain med2, stronger effect = lower value 1.01 | locus YDL035C, strain GPR1, stronger effect = lower value 1.01 | locus YDL040C, strain nat1, stronger effect = lower value 1.01 | locus YDL074C, strain BRE1, stronger effect = lower value 0.974 | locus YDL101C, strain DUN1, stronger effect = lower value 1.01 | locus YDL134C, strain PPH21, stronger effect = lower value 1.01 | locus YDL185W, strain tfp1, stronger effect = lower value 0.981 | locus YDL192W, strain arf1, stronger effect = lower value 0.992 | locus YDR001C, strain nth1, stronger effect = lower value 1.01 | locus YDR069C, strain doa4, stronger effect = lower value 1 | locus YDR101C, strain arx1, stronger effect = lower value 0.974 | locus YDR137W, strain rgp1, stronger effect = lower value 1.02 | locus YDR150W, strain NUM1, stronger effect = lower value 1.01 | locus YDR159W, strain sac3, stronger effect = lower value 0.962 | locus YDR162C, strain NBP2, stronger effect = lower value 1.01 | locus YDR195W, strain ref2 1.04 | locus YDR297W, strain sur2, stronger effect = lower value 0.995 | locus YDR318W, strain mcm21, stronger effect = lower value 0.975 | locus YDR334W, strain swr1, stronger effect = lower value 1.01 | locus YDR335W, strain msn5, stronger effect = lower value 1.02 | locus YDR388W, stronger effect = lower value 0.982 | locus YDR392W, strain spt3, stronger effect = lower value 0.866 | locus YDR502C, strain sam2, stronger effect = lower value 0.98 | locus YEL003W, strain gim4, stronger effect = lower value 0.999 | locus YEL037C, strain rad23, stronger effect = lower value 1.02 | locus YEL061C, strain CIN8 (second series), stronger effect = lower value 1.01 | locus YEL061C, strain CIN8, stronger effect = lower value 1.01 | locus YER015W, strain faa2, stronger effect = lower value 1 | locus YER016W, strain bim1, stronger effect = lower value 1.01 | locus YER110C, stronger effect = lower value 0.978 | locus YER111C, strain swi4, stronger effect = lower value 1.01 | locus YER155C, strain BEM2 (second series), stronger effect = lower value 0.97 | locus YER155C, strain BEM2, stronger effect = lower value 1.01 | locus YER167W, strain BCK2, stronger effect = lower value 1.01 | locus YFR010W, strain ubp6, stronger effect = lower value 0.997 | locus YGL078C, strain dbp3, stronger effect = lower value 0.982 | locus YGL086W, strain mad1, stronger effect = lower value 0.998 | locus YGL167C, strain pmr1, stronger effect = lower value 1.01 | locus YGL173C, strain kem1, stronger effect = lower value 0.992 | locus YGL227W, strain vid30, stronger effect = lower value 1.02 | locus YGL240W, strain doc1, stronger effect = lower value 1 | locus YGL248W, strain PDE1, stronger effect = lower value 1.02 | locus YGL253W, strain hxk2, stronger effect = lower value 1.01 | locus YGR078C, strain PAC10, stronger effect = lower value 0.989 | locus YGR135W, strain pre9, stronger effect = lower value 0.987 | locus YGR229C, strain SMI1, stronger effect = lower value 1 | locus YGR252W, strain gcn5, stronger effect = lower value 0.992 | locus YHR013C, strain ard1, stronger effect = lower value 1.02 | locus YHR027C, strain rpn1, stronger effect = lower value 1.02 | locus YHR030C, strain SLT2, stronger effect = lower value 1.01 and 0.963 | locus YHR079C, strain IRE1 (second series), stronger effect = lower value 0.988 | locus YHR079C, strain IRE1, stronger effect = lower value 0.962 | locus YHR094C, strain hxt1, stronger effect = lower value 0.991 | locus YHR129C, strain ARP1, stronger effect = lower value 1 | locus YHR142W, strain chs7, stronger effect = lower value 1.03 | locus YHR200W, strain rpn10, stronger effect = lower value 0.987 | locus YIL066C, strain RNR3, stronger effect = lower value 1.01 | locus YIL073C, strain SPO22, stronger effect = lower value 0.983 | locus YIL125W, strain kgd1, stronger effect = lower value 0.989 | locus YIR030C, strain dcg1, stronger effect = lower value 0.984 | locus YJL092W, strain hpr5, stronger effect = lower value 1.01 | locus YJL095W, strain BCK1 (second series), stronger effect = lower value 1.01 | locus YJL095W, strain BCK1, stronger effect = lower value 1 and 0.964 | locus YJL115W, strain asf1, stronger effect = lower value 1.03 | locus YJL129C, strain trk1, stronger effect = lower value 1.04 | locus YJL134W, strain LCB3, stronger effect = lower value 1.01 | locus YJL154C, strain vps35, stronger effect = lower value 1.03 | locus YJL164C, strain tpk1, stronger effect = lower value 0.989 | locus YJL166W, strain qcr8, stronger effect = lower value 1 | locus YJL168C, strain set2, stronger effect = lower value 0.986 | locus YJL187C, strain SWE1 (second series), stronger effect = lower value 0.997 | locus YJR043C, strain POL32, stronger effect = lower value 1 | locus YJR066W, strain TOR1, stronger effect = lower value 0.927
